# D1 antagonist = Antagonist of Human D 1 Dopamine Receptor: qHTS | hit rate 3.2% among 360,000 | HEK293 TREx D1 cells, calcium flux, dopamine EC80; hits give low values | activity change, negative = inhibition, % at 10 µM | AID 504652, 2011 | D(1A) dopamine receptor (Homo sapiens), P21728; in the data active means activity change below about -30%; further: on the % scale 0 is the no-effect control and ±100 the full control effect
# Target sequence (P21728 whole entry, looked up): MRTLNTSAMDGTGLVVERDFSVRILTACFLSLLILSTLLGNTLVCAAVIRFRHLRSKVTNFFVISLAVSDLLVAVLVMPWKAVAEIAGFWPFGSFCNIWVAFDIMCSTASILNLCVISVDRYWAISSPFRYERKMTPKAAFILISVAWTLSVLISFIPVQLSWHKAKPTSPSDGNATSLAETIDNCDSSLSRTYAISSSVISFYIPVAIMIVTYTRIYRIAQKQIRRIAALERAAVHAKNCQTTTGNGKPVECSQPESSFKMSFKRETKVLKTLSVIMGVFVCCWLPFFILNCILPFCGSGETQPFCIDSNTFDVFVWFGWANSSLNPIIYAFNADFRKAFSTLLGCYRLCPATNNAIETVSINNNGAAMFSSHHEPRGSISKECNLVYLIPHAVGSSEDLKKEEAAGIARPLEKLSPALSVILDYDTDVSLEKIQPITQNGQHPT
#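 Kinetic fluorescence of a calcium dye serves as the read-out. D1-expressing Hek293 Trex cells, induced overnight at 30 C, are exposed to compound for 180 s before an EC80 dopamine addition, then read 180 s further.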
# D1 agonist = Allosteric Agonists of the Human D1 Dopamine Receptor: qHTS; D(1A) dopamine receptor (Homo sapiens), P21728; AID 504660, 2011; hit rate 1% among 360,000; activation, % at 2 µM; HEK293 T-REx D1 cells, calcium flux, agonist mode; in the data active means activation above about 30%; further: 0% is about no effect
#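 Inducible HEK293 T-REx D1 cells, force-coupled to calcium signalling, were plated at 4000 cells/well with tetracycline and held overnight at 30 C. After no-wash calcium dye loading, compound-evoked calcium rise over 180 s flagged agonists.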
# D3 ag = qHTS of D3 Dopamine Receptor Agonist: qHTS. D(3) dopamine receptor (Homo sapiens), P35462. D3R DiscoveRx beta-arrestin cells, luminescence, 90 min. max activation, %. AID 652048, 2013. hit rate 0.58% among 410,000; in the data active means max activation above about 30%; further: 0% is about no effect
#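 Cells at 1500/well, incubated overnight, then treated with pinned compounds (dopamine as control) for 90 min at 37 degrees C. DiscoveRx reagent added for 30 - 60 minutes at room temperature; luminescence read.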
# D1 PAM = Potentiators of Human D1 Dopamine Receptor: qHTS. D(1A) dopamine receptor (Homo sapiens), P21728. HEK293 TREx D1 cells, calcium flux, dopamine EC20 potentiation. potentiation, % at 10 µM. hit rate 0.036% among 360,000; in the data active means potentiation above about 30%; further: 0% is about no effect
# D3 antag = qHTS of D3 Dopamine Receptor Antagonist: qHTS; D3R cells, DiscoveRx beta-arrestin luminescence, antagonist mode; hits give low values; max response, negative = inhibition, %; hit rate 2.5% among 360,000; in the data active means max response below about -50%; inconclusive means no clear call, values can overlap the other calls; further: on the % scale 0 is the no-effect control and ±100 the full control effect
#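 Cells expressing the human receptor were seeded at 1500 cells/well, incubated overnight at 37 degrees C in 5% CO2, then exposed to library compounds with dopamine controls for 90 minutes at 37 degrees C before luminescent detection.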
# ERG Ets-DNA blk = qHTS for Small Molecule Inhibitors of the ERG Ets/DNA interaction. Transcriptional regulator ERG (Homo sapiens), P11308. fluorescence polarization, His-ERG Ets domain / labelled DNA. Potency, µM (top dose mostly 76.9 µM), for the others: top-dose FP activity, negative = inhibition, hits mostly inhibitors. hit rate 0.028% among 370,000. AID 624246, 2012; active means well fitted inhibition curve with a large enough effect in the polarisation, with a control signal flat; inconclusive means small, poorly fitted or top-dose-only effect, or effect the other way, or a change in a side signal; inactive means no such curve, though single readings can be large or run the other way; the % refers to the polarisation;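 further: polarization taken with two DNA probes labelled with fluorescein and Texas red; potency means the concentration at half of the fitted maximal effect; % of control where 0% means no effect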
#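 His-tagged ERG Ets domain (1 uM in the protein solution; 300mM KCl, 50mM Tris-HCl, 1mM EDTA, 1mM DTT, pH 7.5) received compound, then a probe mix of 5 nM fluorescein-DNA and 100nM Texas-615-DNA. Fluorescence polarization was read for both dyes.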
# Numbers without * were called inactive; ? = inconclusive; nt = no result shown; ! = a repeat was not active; [ ] = dose if it differs, or a comment. An excerpt weighted towards active compounds, which were near 6.1% of everything screened.
SMILES,D1 antagonist,D1 agonist,D3 ag,D1 PAM,D3 antag,ERG Ets-DNA blk
CCOCCCNC(=O)C1CCN(C(=O)c2cc3sccc3n2C)CC1,-84*,-1,7,-6,nt,-4%
Cc1ccc(O)c(CP(=O)(c2ccccc2)c2ccccc2)c1,-16,7,1,-4,11,8%
Cc1oc(-c2cccc(Cl)c2)nc1CN1CCCC(C(=O)NCc2ccco2)C1 (stereo unspecified),-41*,6,-14,-4,-19,-6%
O=C(Nc1ncccn1)c1cc([N+](=O)[O-])cc([N+](=O)[O-])c1,8,2,7,-1,2,nt
O=S(=O)(N/N=C/c1ccc(OC2CSC2)cc1)c1ccccc1,11,47*,6,-5,11,-4%
CCOC(=O)Cc1csc(NC(=O)C(C)c2ccc([N+](=O)[O-])cc2)n1 (stereo unspecified),-38*,58*,-1,-5,6,3%
Cn1nnnc1SCC(=O)NNC(=O)c1ccc(Cl)cc1,-12,-1,8,4,11,-10%
Cc1ccc(Cn2nc(C)c(NC(=O)c3cc(C)no3)c2C)cc1,-78*,2,-2,nt,8,1%
O=C(O)CCCC(=O)NCc1ccccn1,10,3,7,-3,6,-5%
CSc1cccc(NC(=O)CCc2ccccc2)c1,-9,2,-15,1,12,4%[15.4 µM]
CCN(c1cccc(C)c1)S(=O)(=O)c1ccc2c(c1)CCN2C(C)=O,-10,7,1,-6,8,0%
OCCC1CN(Cc2ccc3c(c2)CCO3)CCN1Cc1ccc(F)cc1 (stereo unspecified),-8,3,-16,1,-59*,-6%
CCc1ccc(-n2nc(C)c3c(C(=O)Nc4cccc(C(F)(F)F)c4)cc(C)nc32)cc1,-35*,9,19,-6,nt,1%
CC1CCCN(C(=O)c2cccc(S(=O)(=O)NCc3ccccc3)c2)C1 (stereo unspecified),nt,nt,1,nt,-54*,nt
CC(C)(C)OC(=O)CNC(=O)c1[nH]cnc1C(=O)NCC(=O)OCc1ccccc1,10,-1,71*,-6,67,20%
CCn1c(SCC(=O)N2CCCc3ccccc32)nnc1-c1c[nH]c2ccccc12,8,3,-5,-9,-51*,-1%
Oc1c(C=NCc2ccc(F)cc2)[nH]c2ccc(Br)c(Cl)c12,-6,5,nt,-2,nt,nt
CCOc1ccc(NC(=O)NCCCN2CCN(c3ccc(F)cc3)CC2)cc1,-36*,14,-18,-4,nt,-10%
COc1ccc(OC(=O)c2cc3ccccc3o2)cc1,-1,2,0,-1,2,-5%
CCOC(=O)C1CCN(Cc2cnc(NC(=O)OC)s2)CC1,0,3,11,-6,-7,5%
CCc1ccc(NC(=O)C2CCN(C(=O)[C@@H]3Cc4ccccc4CN3)CC2)cc1,8,32*,-2,-2,9,-21%
COc1ccc(OCC(=O)N2CCC(Cc3ccccc3)CC2)cc1,-16,1,32*,2,10,13%
COc1cccc(NC(=O)c2ccc(S(=O)(=O)NCc3cccnc3)cc2)c1,-19,5,-30,-6,9,4%
CCC(C(=O)Nc1cc(F)ccc1F)n1nc(C)c2c(C)n(-c3ccc(C)cc3)nc2c1=O (stereo unspecified),28,5,59*!,3,31,-3%
CN1C(=O)NC2(O)C(=O)c3ccccc3C12O (stereo unspecified),-23,1,9,2,-60*,3%
SMILES,D1 antagonist,D1 agonist,D3 ag,D1 PAM,D3 antag,ERG Ets-DNA blk
CCCCNc1nc(NCc2ccccc2)nc2ccccc12,nt,nt,-4,nt,-10,nt
COc1ccc(-c2noc(CCC(=O)NCCCN3CCN(c4ccc(F)cc4)CC3)n2)cc1,-73*,35*,-13,-16,-23,10%
COc1ccccc1CNCC(=O)Nc1cc(S(=O)(=O)N2CCCCC2)ccc1C,nt,nt,15,nt,-51*,-5%
O=C(NC(c1ccc(Cl)cc1)c1cnccn1)C1CCN(Cc2ccc(Oc3ccccc3)cc2)CC1 (stereo unspecified),nt,nt,-12,nt,?,nt
Cc1ccc(/C=C/C(=O)N2CCCC(C)C2)cc1 (stereo unspecified),-3,1,-9,-2,-6,0%
Cc1c(OCC(N)=O)ccc2c(-c3ccccc3)cc(=O)oc12,-11,2,4,0,9,0%
CC(C)CN(C(=O)CN1C(=O)NC2(CCc3ccccc32)C1=O)C1CCS(=O)(=O)C1 (stereo unspecified),11,0,2,-3,27,-1%
CC(C)Oc1ccc(C(=O)Nc2cc(S(=O)(=O)N3CCOCC3)ccc2N2CCOCC2)cc1,-40*,1,-3,-1,-3,16%
CC(Sc1nnc(CNC(=O)c2ccco2)n1C)C(=O)Nc1nccs1 (stereo unspecified),7,10,-2,nt,8,-1%
Cc1ccc2ccc(S(=O)(=O)n3nc(C)cc3C)cc2c1,-8,14,-10,-2,-60*,0%
CCOc1ccc(OCCSc2nc(-c3ccccc3)cc(=O)[nH]2)cc1,-22,3,0,-2,-6,12%
C#CC(CC)(CC)NC(=O)c1c(C)noc1C,9,27,-30,-6,-5,12%
NC(=O)C1CC(=O)N(c2ccc(OCC(=O)N3CCCC3)cc2)C1 (stereo unspecified),nt,nt,0,nt,7,-6%
CCOc1cc(CNC2CCCC2)cc(Cl)c1OCc1ccc(F)cc1,-7,102*,-15,42*,-13,nt

# Screening results from PubChem.
